About 14,000 (4.5%) of roughly 310,000 compounds showed an effect of 50% or more. The effect is printed as a negative number. Shown is part of a subset that was picked to be rich in strong results.
What follows are compounds tested against human ether-à-go-go-related gene (hERG) potassium channel (human, UniProt Q12809) (assay: primary screen, population patch clamp on CHO cells stably expressing hERG; higher = less effect of the substance).
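Note: peak tail current of the secondary pulse compared with the same well before compound.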

Sequence of human ether-à-go-go-related gene (hERG) potassium channel (Q12809 whole entry, looked up): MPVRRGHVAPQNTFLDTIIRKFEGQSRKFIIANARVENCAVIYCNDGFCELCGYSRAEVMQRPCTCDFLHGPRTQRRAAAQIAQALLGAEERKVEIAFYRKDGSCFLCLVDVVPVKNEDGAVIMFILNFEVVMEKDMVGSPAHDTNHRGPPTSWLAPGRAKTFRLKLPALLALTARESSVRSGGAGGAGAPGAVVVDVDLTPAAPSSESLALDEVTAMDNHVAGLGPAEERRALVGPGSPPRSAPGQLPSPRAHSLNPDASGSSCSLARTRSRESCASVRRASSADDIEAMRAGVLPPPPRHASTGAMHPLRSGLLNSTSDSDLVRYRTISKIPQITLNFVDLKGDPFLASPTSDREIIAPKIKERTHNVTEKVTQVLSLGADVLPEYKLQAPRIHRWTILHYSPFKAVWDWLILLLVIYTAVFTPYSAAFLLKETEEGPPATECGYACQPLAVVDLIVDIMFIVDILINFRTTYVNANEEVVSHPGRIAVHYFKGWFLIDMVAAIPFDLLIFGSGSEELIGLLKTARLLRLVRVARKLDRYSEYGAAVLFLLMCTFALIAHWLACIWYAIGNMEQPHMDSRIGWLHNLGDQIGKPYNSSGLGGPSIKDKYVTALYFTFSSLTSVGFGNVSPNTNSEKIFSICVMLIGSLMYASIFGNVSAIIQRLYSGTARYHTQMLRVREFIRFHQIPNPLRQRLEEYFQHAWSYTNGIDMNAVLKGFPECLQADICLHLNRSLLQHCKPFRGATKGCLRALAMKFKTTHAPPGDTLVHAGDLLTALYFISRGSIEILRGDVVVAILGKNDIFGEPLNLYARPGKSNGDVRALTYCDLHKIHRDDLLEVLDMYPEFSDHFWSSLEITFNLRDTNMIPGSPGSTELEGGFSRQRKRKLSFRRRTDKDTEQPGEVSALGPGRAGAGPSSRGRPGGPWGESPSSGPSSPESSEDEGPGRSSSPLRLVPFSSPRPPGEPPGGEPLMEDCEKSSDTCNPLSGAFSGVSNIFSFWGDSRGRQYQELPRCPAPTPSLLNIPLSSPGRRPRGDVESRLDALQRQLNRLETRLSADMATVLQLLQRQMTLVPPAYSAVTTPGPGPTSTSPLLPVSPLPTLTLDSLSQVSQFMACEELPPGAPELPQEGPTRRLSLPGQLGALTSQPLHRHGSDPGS

SMILES	hERG current change (%, negative = inhibition) at 10uM
O=C(c1cc2nc(-c3ccccc3)cc(-c3ccccc3)n2n1)N1CCN(C(=O)c2ccco2)CC1	-56.9%
COc1ccc2[nH]cc(CCN3C(=O)CCC3=O)c2c1	10.7%
c1ccc(CNc2ncnc3sc4c(c23)CCC4)nc1	-19.8%
CN(C)CCCN(C(=O)CCc1ccccc1)c1nc2ccc(Br)cc2s1.Cl	-3.24%
COc1cc(C)c(Cl)cc1S(=O)(=O)NCCN1CCOCC1	15.9%
Cc1ccc(C(=O)N/C(N)=N/c2nc3ccccc3o2)cc1	-2.82%
CCN(CC)c1ccc(/C=C(/C#N)C(=O)NC(C)C)o1	-1.68%
CCCNC(=O)C1CC2Cn3c(nc4ccccc43)C2N1C (stereo not shown)	12.8%
O=C(CSCc1ccc([N+](=O)[O-])cc1)NC1CC2CCC1C2 (stereo not shown)	-15.3%
COc1ccc(/C=C/c2c([N+](=O)[O-])c(=O)n(C)c(=O)n2C)c(OC)c1OC	13%
COc1ccccc1CN1CC(C(=O)N(C)CCOc2ccccc2)CCC1=O (stereo not shown)	-9.29%
CCCN(CCC)C(=O)/C=C/c1cccc([N+](=O)[O-])c1	-34.5%
CCOC(=O)CC(=O)CSc1ccc2nnc(-c3cccc(F)c3)n2n1	-72.2%
CCOC(=O)C1C(=O)NC(N2CCN(c3ccccc3)CC2)=NC1c1ccco1 (stereo not shown)	-5.81%
CC1(C)CC(N2CCN(c3ccccc3)CC2)=CC(=[N+]2CCCC2)C1.[I-]	-15.3%
COCCCn1c(SCC(=O)Nc2ccc3c(c2)OCCO3)nnc1-c1ccoc1C	-5.98%
Cc1ccccc1-c1nnc(CS(=O)(=O)c2ccccc2)o1	-19.2%
CCN(c1ccccc1)S(=O)(=O)c1ccc(C(=O)Oc2ccc(C(C)=O)cc2)cc1	8.41%
O=C(NN1C(=O)c2ccccc2NC1c1ccoc1)c1ccc([N+](=O)[O-])cc1 (stereo not shown)	-41.8%
CCOc1ccccc1CN1CCC(N2CCC(C(=O)NC3CC3)CC2)CC1	1.53%
COc1ccccc1C1CC(c2ccc(NS(C)(=O)=O)cc2)=NN1S(=O)(=O)c1ccccc1 (stereo not shown)	-69.6%
Oc1ccc(C2=Nn3c(nnc3-c3ccco3)SC2)cc1O	0.591%

SMILES	hERG current change (%, negative = inhibition) at 10uM
Cn1ccc(NC(=O)c2ccc(Cl)cc2Cl)n1	7.79%
Cc1cc(C)c(C#N)c(SCC(=O)CC(=O)OC(C)C)n1	1.82%
O=C(/C=C/c1ccc(OCCCF)cc1)N1CCN(Cc2ccccc2)CC1	-65.6%
Cc1nc2nc(C)c(CCC(=O)N3CCOCC3)c(C)n2n1	-21%
Cc1cc(=O)n(CC(=O)Nc2cc(Cl)ccc2C)c(C(C)C)n1	-1.59%
N=c1c2c(-c3ccccc3)c(-c3ccccc3)n(Cc3ccco3)c2ncn1Cc1ccco1	-71.2%
COCCCNc1oc(-c2cccs2)nc1S(=O)(=O)c1ccc(C)cc1	-15.2%
CCOC(=O)CNS(=O)(=O)c1cc(-c2nn(C)c(=O)c3ccccc23)ccc1C	-52.8%
COc1ccc(CC2(CO)CCN(S(=O)(=O)c3c(C)nn(C)c3Cl)CC2)cc1	14.7%
CCN1CCN(C(=O)c2cc3nc(-c4ccccc4)cc(C(F)(F)F)n3n2)CC1	-22%
CC1N(C)c2cc(NC(=O)c3ccco3)c(P(=O)(Nc3ccc([N+](=O)[O-])cc3)N3CCOCC3)cc2C1(C)C (stereo not shown)	-56%
Cc1ccsc1C(=O)N1CCN(c2ncccn2)CC1	7.76%
Cc1ccc(NC(=O)CSCC(=O)NCc2ccco2)cc1	-0.0131%
Cc1cc2c(cc1C)C(c1cc(Br)ccc1F)CC(=O)N2 (stereo not shown)	8.78%
COc1ccc(NC(=O)c2cn(-c3ccccc3)nc2SC)cc1	-8.55%
CCN(CC)CCNC(C(=O)Nc1ccc([N+](=O)[O-])cc1Br)c1ccccc1 (stereo not shown)	-77%
Cc1c(Cl)c([N+](=O)[O-])nn1Cc1ccc(C(=O)N/N=C\c2cc(Cl)ccc2O)o1	14.9%
Cl.O=C(NCCN1CCOCC1)c1ccc(Cl)c(S(=O)(=O)N2CCCCCC2)c1	-40.1%
Cc1ccccc1C(=O)OC1OC(=O)C(Cl)=C1N1CCOCC1 (stereo not shown)	-20.1%
OC(CNC1CCCCC1)C(F)(F)F (stereo not shown)	-2.73%
Cc1ccc(C(=O)NNC(=O)COc2ccc(Cl)cc2C)o1	-57.6%
CC1(C)CC(=O)C2=C(C1)OC1=C(C(=O)CC(C)(C)C1)C2c1ccc(O)c([N+](=O)[O-])c1	14%

SMILES	hERG current change (%, negative = inhibition) at 10uM
O=C(O)CCCC(=O)N(Cc1ccccc1)Cc1ccccc1	30.4%
CN1CCN(c2ccc(NC(=O)Oc3ccccc3)cc2)CC1	17.4%
Cc1ccc(C(=O)N/C(=C\c2ccccc2)C(=O)NCC2CCCO2)cc1 (stereo not shown)	-24.3%
O=C(NCCCN1CCOCC1)c1sc2cc([N+](=O)[O-])ccc2c1Cl	-54%
Cc1cc(=O)oc2cc(OCC(=O)OCC(=O)Nc3ccccc3C(C)C)ccc12	3.47%
O=C1NC(Cc2ccccc2)C(=O)N1Cc1cc([N+](=O)[O-])cc2c1OCOC2 (stereo not shown)	7.47%
Cc1cccc(OCC(=O)Nc2ccc3c(c2)nc(CCN2CCC(C)CC2)n3C)c1	-68.7%
CCn1cnc2c1c(=O)n(CC(=O)Nc1ccc(C(N)=O)cc1)c(=O)n2Cc1ccccc1	13.8%
CCn1nnc(-c2ccccc2NC(=O)C(F)(F)F)n1	-9.9%
O=C(c1cc([N+](=O)[O-])ccc1N1CCOCC1)N1CCN(S(=O)(=O)c2cc(Cl)ccc2Cl)CC1	-32.3%
Cl.O=C(CNCc1cccs1)Nc1ccc(S(=O)(=O)N2CCCCC2)cc1	-70.9%
Cc1cc(N2CCC(C(=O)NCC3CC3)CC2)nc(-c2ccccc2)n1	-73.1%
Cc1cc(C(=O)NC2CCN(Cc3ccccc3)CC2)n[nH]1	-19.8%
CCOC(=O)/C(=C/C=C1\Sc2ccccc2N1CC)C(C)=O	4.94%
COc1ccc(Nc2nc(-c3cc4cccc(OC)c4oc3=O)cs2)cc1	11.6%
Cc1cccc(NC(=O)CSCC(=O)N2CCN(C(=O)c3ccco3)CC2)c1	-30.5%
O=C(NCCNC(=O)c1cnccn1)c1ccc(Cl)c(Cl)c1	-13.3%
CCOc1ccc(Cl)cc1CNCCCSc1ncccn1	-37.3%
Cc1cc(C)nc(/N=C(\N)Nc2ccc(CC(=O)OC(C)C)cc2)n1	-67.6%
CCN(CC)CCCNC(=O)COc1ccc2oc3c(c2c1)CCCC3.Cl	-45.7%
COC(=O)c1ccccc1NC(=O)NC1CCN(Cc2ccccc2)CC1	-31.1%
CC(NC(=O)CCNC(=O)c1ccco1)c1ccc(F)cc1 (stereo not shown)	12.3%

SMILES	hERG current change (%, negative = inhibition) at 10uM
O=[N+]([O-])c1ccc(C(O)CN2CCOCC2)cc1 (stereo not shown)	18.5%
CCOc1ccccc1NC(=O)Cn1c(=O)c2ccccc2n(CC)c1=O	-11.7%
Cn1cncc1C#Cc1c(C=O)n(C)c2ccccc12	19.8%
CCCCNC(C(=O)Nc1ccc([N+](=O)[O-])cc1Br)c1ccccc1 (stereo not shown)	5.72%
Cc1ccc(Cl)c2sc(N3CCN(C(=O)c4ccco4)CC3)nc12	-10.3%
CCOc1ccc(NC(=O)CSc2nnc(CNC(=O)c3ccco3)o2)cc1	-10.2%
COc1ccc(S(=O)(=O)Nc2c(NC3CCCCC3)c3ccccc3oc2=O)cc1	-45.2%
CCOCCn1c(COc2ccc(C)cc2)nc2ccccc21	-52.6%
CN(C)CCN(C(=O)C1CCCCC1)c1nc2cc3c(cc2s1)OCO3.Cl	-9.7%
Nc1nc(COC(=O)c2ccc3c(c2)OCCO3)nc(Nc2ccccc2)n1	10.2%
CCn1cc(/C=C(\NC(=O)c2ccccc2Cl)C(=O)N2CCOCC2)c2ccccc21	-2.35%
CCCN(CCC)CCCNC(=O)Cn1cnc2sc(C)c(S(=O)(=O)N3CCCCC3)c2c1=O	9.2%
CCCc1cc2c(cc1NS(=O)(=O)c1ccc(CCNC(C)=O)cc1)OCO2	-63%
O=C(NCc1ccccn1)C1CCCN(S(=O)(=O)c2ccccc2)C1 (stereo not shown)	10.9%
CCOc1ccc2ncc(S(=O)(=O)c3ccccc3)c(N3CCC4(CC3)OCCO4)c2c1	-42.4%
CCc1cc2c(Sc3nc4ccccc4s3)ncnc2s1	16.9%
Cc1ccc(NC(=O)COC(=O)CSCC(=O)Nc2cc(C)on2)c(C)c1	-17.9%
Cc1cc(=O)n2nc(N3CCC(C(=O)NCCc4ccc(Cl)cc4)CC3)sc2n1	-54.5%
C/C=C(\C)C(=O)NCCN1C2=NC[C@H](Cc3ccc(O)cc3)N2C[C@@H]1Cc1ccc(OC)cc1	-2.89%
CCSc1nnc(-c2cccnc2)n1Cc1ccco1	-7.73%
C=CCc1ccccc1OCC(O)CN1CCN(C(=O)OCC)CC1.Cl (stereo not shown)	-11.3%
COC(=O)C(Cc1c[nH]c2ccccc12)NC(=O)c1cncc(Br)c1 (stereo not shown)	1.85%

From article PMC4336329 (PLoS ONE, 2015)
